Assay results taken from PubChem BioAssay AID1508600 (Functional Genomics Laboratory (NCATS/FGL), 2020).
In all, about 53,000 sequences went through this assay and about 3,700 (7%) were called active. This is one part of a sample in which actives are shown more often than they occur.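 The calls were made as follows: active = gene knockdowns whose robust z-score for IL-1 alpha signal is at least 2 or at most -2, so actives lie on both sides; inactive = the rest.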

experiment: Components of the Cytosolic LPS Sensing Pathway: Gene Identification via Genome-wide siRNA Screen; details: RAW264.7 macrophages, IL-1a HTRF, actives lie on both sides, screened at 100 nM (by protocol), cells primed 5 h with Pam3CSK4 first;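 also: robust z of the log signal after scaling to non-targeting control siRNA wells of the plate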
In short: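 Mouse macrophage line RAW264.7 is transfected with siRNA (100 nM final), grown 48h, primed with TLR ligand Pam3CSK4 5 h and given intracellular LipidA 24 h. IL-1a in supernatant is read by HTRF and viability by luminescence.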

Sequence | z-score
GGACUAGAAUAUCACAACGTT against Iqub | 0.905 (inactive)
CCAAGAAAAGUCCAGAAGCTT against Rorb | 0.379 (inactive)
GGAGAACGUGGUACAAAGUTT against Sncg | -1.27 (inactive)
GGAAAGACCUAAGCAAUUATT against Klhl28 | -0.287 (inactive)
GGGUGCAUCCCAUUCUCUUTT against Pld1 | -0.0755 (inactive)
GGAGAAGAUCACAAGAGGGTT against Slc35b1 | -0.736 (inactive)
GGGUUUUUCAUAAACAAAGTT against Pdcd1lg2 | -1.46 (inactive)
GGAUCUUUCCUGAUUUAUATT against Ggt5 | 0.989 (inactive)
GGAGUUAAUCAGUCAAAUGTT against Dclk2 | 0.754 (inactive)
GGAGAUUUCUGAAACUAGATT against Tiaf2 | -2.09 (active)
GGGAAGGAUUAUGUCAAAUTT against Kit | 0.328 (inactive)
GCACCGUGUCGUUGACUUGTT against Trim56 | 0.566 (inactive)
GGGCUACAAGAAAAAGUAUTT against Krt85 | 2.69 (active)
GCACUUCCGACUUUUUCACTT against Mettl24 | -1.69 (inactive)
GCAAGUGCGGAAGAAAGGATT against Afap1l2 | 0.0285 (inactive)
GGUCAAUGUGAUUGAGGAUTT against Acap1 | 0.869 (inactive)
GGUAUACAUGCUUCUCUCUTT against Olfr610 | -0.569 (inactive)
CCAAGUUCACAAUUGUUCUTT against Gimap8 | -0.263 (inactive)
GCUGUUUUGGUAGAUUUUGTT against Map3k8 | 0.0466 (inactive)
GGCCUUUUGGCUUUGAUCUTT against Hoxb1 | -1.86 (inactive)
GCUGUACAGUCAAUACCUGTT against Abhd17a | 1.2 (inactive)
GGGACAAUAAAACCAACACTT against Ulk4 | -1.04 (inactive)

Sequence | z-score
GGGCAAGAUGGUCAGUAGATT against Tpt1 | 0.627 (inactive)
CCAGAUUCGAAUAUCUAAGTT against Mrps30 | 0.935 (inactive)
GCUCCUGGGAUACGUAUUATT against Abhd16a | -2 (active)
GGCGGCACAAAUUGUUUUUTT against Gimap9 | -2.03 (active)
GGGAGUUCUCUAAAUGCUUTT against Olfr482 | 1.52 (inactive)
GCAGGAGUAUUGCCAAGGATT against Csf1 | -0.404 (inactive)
GGGUAAACACCCAUUUAGCTT against Lbx2 | -0.156 (inactive)
UAUUAAACUCUUGAGACCGTT against Oxa1l | -0.571 (inactive)
GCCAGUACUCUGCUUGUGATT against Naif1 | -1.64 (inactive)
GGAUGCUCUAGUUCCAUUATT against Aym1 | 0.51 (inactive)
CCUUCAAGUACUUUCUCCGTT against Dcakd | 1.22 (inactive)
GGCCCACGUCCUGUACAUUTT against Tdrd1 | 3.38 (active)
GGUACUACAAGCUAGCUGUTT against Scd4 | -0.114 (inactive)
GGAUGAAAAGAUUGAACUCTT against Gart | 3.22 (active)
GGAAAUAAUUCACUCACCATT against Eya1 | -2.99 (active)
CCAGAAGAACAAGGAAGUATT against Gm6460 | -0.914 (inactive)
GGAGAUUUCUUCCAUGGUCTT against Hspa2 | 0.445 (inactive)
GGAAAGCUCUUUGUGUCGGTT against Gramd3 | -0.476 (inactive)
GCCAAACACUCGACUCUAATT against Gm11733 | -0.823 (inactive)
GGGAAACAAACAGAAGAACTT against Cfap65 | -1.2 (inactive)
GCGGCAUCUACUUAAUAUGTT against Acer2 | 2.12 (active)
GGAAGUAAAAACAUACCUUTT against Chac2 | 2.02 (active)

Sequence | z-score
GGCAGUGUACAUCUGGAUATT against Olfr611 | 1.85 (inactive)
GGUGAUCGUGGUGUGGAACTT against Extl2 | 0.941 (inactive)
GGCCCAUUCAGAUCAUCCATT against Vmn1r65 | -0.197 (inactive)
GGCUAUUGUUGGUAGAACUTT against Dek | 0.441 (inactive)
GGGAUGGACAAGUUGUACUTT against Renbp | -0.101 (inactive)
GGUACCGUCAGUUGUCCUATT against Rnf4 | -1.86 (inactive)
GGACUAUGUCUUUGACAAATT against Cdyl2 | -0.133 (inactive)
GCGGGACUGACCUCUUAAUTT against Guk1 | -0.244 (inactive)
GGUCUGCUAUGAAAUUAUGTT against Tmem14c | -0.537 (inactive)
CCGAACCUUCAGCUACACATT against Keap1 | 0.0133 (inactive)
CCUGAAUUACAGGGACCAGTT against Znrd1 | 3.49 (active)
GGCCUUGAAGGAGAUGCUATT against Rell2 | 0.887 (inactive)
GGGAUCCUUAUUUCAUACUTT against Olfr868 | 1.16 (inactive)
CCCACCUUCCAAAAGGAUCTT against 5031434C07Rik | -0.882 (inactive)
GGAAAGUCUACAUGUAUUATT against Enpp6 | -0.886 (inactive)
GGCUAAAAUAAGCAAUCUGTT against Optc | -1.35 (inactive)
GGCACAUUCAUAGAACAAGTT against Znrd1as | 2.01 (active)
GCCUGUCCACAUCACUGUATT against Tmem171 | -0.16 (inactive)
GGAUAUUGAUGUUUCAAGUTT against Neo1 | -0.241 (inactive)
GGGUUUAUUUGGUCAAGAUTT against Mpc2 | -0.349 (inactive)
GUCUAUCUUCAGCACAAACTT against Klrc3 | 2.12 (active)
GGCAAUUCGAAUUUUGGUUTT against Rtraf | 0.891 (inactive)

Sequence | z-score
GUUUUACAAAUUCCUCCAUTT against Olfr1447 | 0.345 (inactive)
GGUGUGGCUGUUCUGAUGATT against Olfr771 | 0.322 (inactive)
GCGGUUCUAAGGAUACCGATT against Txndc17 | 2.52 (active)
GCAUCAGAUUAUCUCACUGTT against Mtrf1l | 0.261 (inactive)
CCUAACACUAGUCUCAGAATT against Olfr873 | 0.192 (inactive)
GGUCGUCUUUUAAGAGUUUTT against Ccdc71l | 3.03 (active)
CCGGUAAUGAGUUCAAGUGTT against Arsa | 1.12 (inactive)
GGAGUAUGAAUUUGUGACUTT against Arhgdig | -0.526 (inactive)
GGUAUAUGGAACCAUGGGATT against Psmb9 | -0.565 (inactive)
GCCUUUCAACUCACCAGCCTT against Zfp574 | 0.617 (inactive)
CCACUUUAGCUCCUUUAAGTT against Tet3 | -0.438 (inactive)
GGACCAGUUAAAGUGGCAGTT against Oas1e | -0.00736 (inactive)
GGAUGUGACUCAGAUUGGGTT against Tmem171 | 0.0209 (inactive)
GGUGGAGUUUAAACUUACATT against Atp4b | 5.64 (active)
GGUCCUUGCAUUUCAUCAATT against A630005I04Rik | 1.6 (inactive)
CCGUAAGUCUCGGAUCUCCTT against Plcxd1 | 0.373 (inactive)
CUACAGUGGCAAUAAUAUUTT against Rpl30 | 0.425 (inactive)
AACACGGCUCUAGCCAAUCTT against Ypel4 | -1.25 (inactive)
CGACCACACAGGGAUAUACTT against Sectm1a | -0.169 (inactive)
GAGCAAUAAGCUAGGGUGATT against Olfr1428 | 0.239 (inactive)
CCGCCUGGAUAAUUAUGAUTT against Cltc | 0.309 (inactive)
GGCAAACGAUAAAGAAAUCTT against Ptp4a2 | 1.58 (inactive)

Sequence | z-score
CGACCAGUCACAAUGGUUATT against Edil3 | 1.43 (inactive)
GCGGAAGCGUGAAUCCAAATT against Tigd3 | 3.13 (active)
GCAUUUAAUGGCAUUACUGTT against Otol1 | 0.596 (inactive)
GCGAAGUUACUACAGACGUTT against Slc39a1 | -0.124 (inactive)
GGUGAAACCCUGAAAGUCCTT against Tmem154 | -0.169 (inactive)
CCAAGUGCUAAACAAGACATT against Spata31 | 1.06 (inactive)
CGAGAUCGAGUACUCAACUTT against Vps39 | -2.96 (active)
CCAAGUAUAGCUCACAUAATT against Slc17a4 | -1.7 (inactive)
GGUCCUUUUUUCAACCAGCTT against Sh3gl1 | -0.259 (inactive)
GGAGAAGCUCUUAAAGAAATT against Traf3ip3 | 0.959 (inactive)
GGGUUUUAUCAGCUAAAAATT against Plppr4 | 2.29 (active)
CGGCAAUGUGACUAACAUCTT against Nrros | 0.76 (inactive)
GCUUCCUAACCAGGUUUGATT against 4430402I18Rik | 2.1 (active)
GGGACACUAGAAGUAGGGATT against Pramel4 | 0.299 (inactive)
GGUAUCAACAUCACGAUUCTT against Mrgpra1 | 0.487 (inactive)
GCAUACCAAUCACAGUCGATT against Dync2li1 | -2.55 (active)
CCAAUAAAAGUUGAGAGCUTT against Krt18 | -0.272 (inactive)
GGAGCUCUACAUCAUAGACTT against Lhx1 | 0.579 (inactive)
CCGAGAUUGCCUGUUUGGUTT against Rnf144b | 2.08 (active)
GCAAGAACAUUAUGAAAGUTT against Epb41 | 0.905 (inactive)
